# Mdm2 MdmX PPI = human Mdm2/MdmX binding inhibition; SaOS-2 split-luciferase Mdm2/MdmX complementation, luminescence; inhibition, % at 8 µM; hit rate 3% among 330,000; AID 485346;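 active means inhibition of at least 50% at 8 µM in the primary screen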
# Target sequence (O15151 whole entry, looked up): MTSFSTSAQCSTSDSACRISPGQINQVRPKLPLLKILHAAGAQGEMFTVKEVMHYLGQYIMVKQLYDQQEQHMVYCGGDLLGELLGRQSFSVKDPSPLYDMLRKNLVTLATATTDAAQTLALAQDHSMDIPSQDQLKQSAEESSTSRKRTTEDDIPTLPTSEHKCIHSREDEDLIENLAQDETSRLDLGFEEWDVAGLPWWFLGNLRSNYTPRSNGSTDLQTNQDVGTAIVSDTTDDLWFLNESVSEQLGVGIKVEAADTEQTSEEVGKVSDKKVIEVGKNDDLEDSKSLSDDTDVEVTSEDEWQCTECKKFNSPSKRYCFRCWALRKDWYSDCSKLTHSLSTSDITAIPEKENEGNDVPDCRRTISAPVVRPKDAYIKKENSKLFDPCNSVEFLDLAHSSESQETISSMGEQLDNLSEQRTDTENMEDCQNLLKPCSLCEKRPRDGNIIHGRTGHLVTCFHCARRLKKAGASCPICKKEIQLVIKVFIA
# Target sequence (Q00987 whole entry, looked up): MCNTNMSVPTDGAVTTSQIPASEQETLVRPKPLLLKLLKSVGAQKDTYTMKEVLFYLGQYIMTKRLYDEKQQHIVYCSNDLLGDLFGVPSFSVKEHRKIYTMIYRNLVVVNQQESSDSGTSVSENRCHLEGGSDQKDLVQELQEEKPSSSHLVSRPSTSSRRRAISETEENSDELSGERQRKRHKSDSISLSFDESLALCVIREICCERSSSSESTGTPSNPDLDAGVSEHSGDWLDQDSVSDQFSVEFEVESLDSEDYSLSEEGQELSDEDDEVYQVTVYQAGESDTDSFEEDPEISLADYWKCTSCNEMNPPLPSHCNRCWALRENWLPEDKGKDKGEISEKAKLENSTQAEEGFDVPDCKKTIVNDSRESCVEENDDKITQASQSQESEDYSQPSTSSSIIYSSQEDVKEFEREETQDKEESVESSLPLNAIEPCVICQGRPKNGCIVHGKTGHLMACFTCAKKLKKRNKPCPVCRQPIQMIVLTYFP
# MPTP block = inhibitors of mitochondrial permeability transition pore; inhibition, % at 10 µM; isolated mouse mitochondria, Ca2+ swelling absorbance, 30 min; AID 602449; hit rate 1.4% among 360,000;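 active means inhibition of 50% or more, scaled per plate between neutral and stimulator controls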;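 further: 0% = DMSO wells given calcium and 100% = 1 mM EGTA wells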
# Beta cell apopt = beta cell apoptosis inhibition; protection from apoptosis, % (no concentration beside the values); hit rate 0.8% among 300,000; INS-1E cytokine-induced death, ATP luminescence, 48 h; percent of positive-control rescue, neutral wells zero;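 active means Every replicate reaches about 75%, or at least half do and their mean reaches it too, limit read from the data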;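 further: 0% = cytokine-treated negative control wells and 100% = positive control rescue; higher means more ATP so stronger rescue from cytokine killing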
# GRIN3A LBD mod = modulators (binders) of human NR3A ligand-binding domain. NR3A LBD differential scanning fluorimetry, Tm shift; 0% = protein alone, 100% = glycine-bound protein. Tm shift relative to glycine control, % at 25 µM. hit rate 2.5% among 340,000. AID 1259313;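 active means melting temperature shift of at least 10% of the positive control shift, at one fixed dose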
# CSC inhib = blocks cancer stem cells; cancer stem cell-like cells viability, luminescence; inhibition, % at 7.5 µM; hit rate 1.1% among 300,000; AID 2717; in the data active means inhibition above about 75%; tested in HMLE shEcad cells
# Gli-Sufu antag = Gli-Sufu pathway antagonism; Sufu-KO-LIGHT fibroblasts, Gli luciferase reporter luminescence; inhibition, % at 5 µM; hit rate 0.74% among 340,000; AID 588413;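 active means inhibition above about 55%, limit read from the data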;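 further: 0% = DMSO-treated cells and 100% = wells with medium but no cells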
# Rh123 counter = membrane potential counter-screen of mitochondrial pore inhibitors; inhibition, % at 10 µM; hit rate 78% among 5,000; isolated mitochondria, Rhodamine 123 fluorescence; shares compounds with MPTP block; in the data active means inhibition above about 22%;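 further: 0% = DMSO vehicle and 100% = positive control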
# MPTP swell DR = MPTP inhibition, dose response swelling confirmation | hit rate 58% among 780 | shares compounds with MPTP block | IC50, µM | isolated mitochondria swelling, absorbance | AID 651561; in the data active means IC50 below about 20 µM
# MPTP counter DR = active in counter-screen for permeability transition pore inhibitors; isolated mitochondria counterscreen, fluorescence read-out; shares compounds with MPTP block; IC50, µM; hit rate 49% among 780; in the data active means IC50 below about 80 µM
# * = called active by the depositor; i = inactive; . = not tested or not shown. Sampled rows, rich in hits. Any-hit rate of the full collection: about 6.6%.
SMILES,Mdm2 MdmX PPI,MPTP block,Beta cell apopt,GRIN3A LBD mod,CSC inhib,Gli-Sufu antag,Rh123 counter,others
Cc1cc(OCC(=O)Nc2ccncc2)cc(C)c1Cl,11,94*,.,-2,16,-16,84*,
N#C/C(=C(/O)c1cc2ccccc2o1)c1nc2ccccc2s1,-19,98*,10,-1,108*,-33,78*,
COc1ccc(NS(=O)(=O)c2ccc(N3CCOCC3)c(NC(=O)c3ccc(F)cc3)c2)cc1,2,73*,8,-15,23,20,17,MPTP swell DR=>100;MPTP counter DR=>80
Cc1cc(C)c2cc(C#N)c(SCC(=O)NCC3CCCO3)nc2c1 (stereo not drawn),-12,-1,3,-1,-1,0,.,
O=C(NC(NC(=S)Nc1ccccc1O)C(Cl)(Cl)Cl)c1ccco1 (stereo not drawn),4,4,0,0,10,-3,.,
CC(C)(C)c1ccc(CSc2nc(N)cc(=O)[nH]2)cc1,7,67*,22,-2,-32,20,76*,
CCCCOc1ccc(CSCCNC(=S)Nc2ccccc2)cc1,-2,97*,14,-13,46,25,95*,
Cc1ccnc(NS(=O)(=O)c2ccc(NS(=O)(=O)c3ccc([N+](=O)[O-])cc3)cc2)n1,3,4,-4,-1,-8,9,.,
Cc1cc(NC(=S)Nc2cccnc2)ccc1Br,-6,88*,5,1,2,-8,72*,
O=S(Cc1cc(Oc2ccccc2)nc(-c2ccccc2)n1)c1ccccc1 (stereo not drawn),-12,-3,-5,3,1,13,.,
O=C(NNc1nc2c(F)cccc2s1)c1ccc(F)cc1,27,66*,0,4,6,-4,90*,
CC(C)CCN1C(=O)c2ccc(C(=O)Nc3ccc(Br)cc3C(=O)O)cc2C1=O,17,93*,.,0,12,-3,46*,
CCN1C(=O)CSC1=NC1C2CC3CC(C2)CC1C3 (stereo not drawn),6,77*,-1,2,4,12,-4,MPTP swell DR=8.1*;MPTP counter DR=36*
CCN(CC)CCNC(=O)c1ccc(N2CCCCC2)c(NS(=O)(=O)c2ccc(C)cc2)c1,27,2,0,4,7,0,.,
O=C(Nc1cccc(S(=O)(=O)C(F)(F)F)c1)[C@@H]1O[C@H](CO)[C@@H](O)[C@H]1O,.,0,.,.,.,.,.,
CCC1CCCCN1C(=O)c1cccc(S(=O)(=O)Nc2cc(C(F)(F)F)ccc2Cl)c1 (stereo not drawn),-5,74*,1,4,22,4,81*,
Fc1ccc(CN2CCN3CCCC3C2C2CCCCC2)cc1F (stereo not drawn),19,56*,-4,1,-3,12,-12,MPTP swell DR=16*;MPTP counter DR=>80
Cc1ccccc1OCCCSc1nc2ccccc2[nH]1,-29,68*,-7,-3,35,32,99*,
CC(=O)Nc1cccc(-c2ccnc3c2CC(C)(C(=O)NCc2ccncc2)O3)c1 (stereo not drawn),.,-2,.,.,.,.,.,
CC12C=CC3(O1)C(C(=O)N(c1ccccc1)C3C(=O)NC1CCCC1)C2C(N)=O (stereo not drawn),1,0,-6,-2,.,0,.,
Cc1cc(Cl)ccc1Oc1ccccc1C(=O)CC#N,11,66*,2,-2,26,-2,75*,
CCC(C)NC(=O)CCSc1ccc(C)cc1 (stereo not drawn),6,2,-9,1,-5,-1,.,
Oc1cccc2c(-c3nn[nH]n3)ccnc12,7,0,-16,0,-4,-11,.,
CCc1ccc(Nc2cc(C(=O)NCCCN3CCOCC3)c3ccccc3n2)cc1,13,52*,-1,-6,1,16,-25,MPTP swell DR=i;MPTP counter DR=>80
Cc1ccc(NC(=O)C(=O)NCc2ccc(/C=C(/C#N)C(=O)NCc3cccnc3)o2)cc1C,28,60*,.,-1,-8,0,76*,
SMILES,Mdm2 MdmX PPI,MPTP block,Beta cell apopt,GRIN3A LBD mod,CSC inhib,Gli-Sufu antag,Rh123 counter,others
c1csc(-c2nc(CN3CCSCC3)cs2)c1,-64,0,-4,-1,6,-41,.,
COc1cccc(Nc2nc3ccccc3nc2NS(=O)(=O)c2cccs2)c1,41,58*,29,21*,50,17,71*,
O=C(Nc1ccc(Cl)cc1)Nc1ccccc1CC[N+](=O)[O-],-15,83*,3,-4,0,-12,85*,
O=C(CN1C(=O)S/C(=C\c2ccccc2)C1=O)Nc1cc([N+](=O)[O-])ccc1O,0,58*,2,23*,3,2,79*,
COC(=O)c1ccc(OC(=O)c2ccncc2)cc1O,29,0,-15,-2,-8,1,.,
COCC(C)N=C1NN=C(c2cc(C)n(Cc3ccccc3Cl)c2C)CS1 (stereo not drawn),49,79*,31,-2,23,11,83*,
C/C(CC(=O)Nc1ccc2c(c1)OCCO2)=N\NC(=O)Cc1ccc(Cl)cc1,-10,-4,-3,-1,-20,-8,.,
Cc1cc(C(=O)Nn2c(C3CCCCC3)nc3ccccc3c2=O)ccc1[N+](=O)[O-],10,53*,1,3,10,0,77*,
NC(=O)COC(=O)[C@H](Cc1c[nH]c2ccccc12)NC(=O)c1ccc(F)cc1,15,0,-6,-3,-9,9,.,
Cc1csc(SCC(=O)c2c(N)n(CC(C)C)c(=O)n(C)c2=O)n1,8,51*,18,2,-2,20,15,MPTP swell DR=i;MPTP counter DR=5.8*
O=C(Nc1cccc(C(F)(F)F)c1)C1CCCCC1,11,-3,-4,-6,-14,-4,.,
CCC(=O)N[C@H]1CC[C@@H](CCn2cc(C3CC3)nn2)O[C@@H]1CO,.,2,.,.,.,.,.,
NC(=S)N1N=C(c2ccccc2)CC1=O,.,0,.,-1,.,2,.,
O=C(COc1ccc(-n2ccnc2)cc1)Nc1cccc(Cl)c1,-39,89*,0,6,16,.,57*,
CC(C)c1ccc2c(c1)CC[C@H]1[C@](C)(CN)CCC[C@]21C,.,88*,.,0,.,17,-5,MPTP swell DR=>100;MPTP counter DR=>80
O=C(CSc1nc2ccccc2n1S(=O)(=O)c1ccccc1)N1CCCC1,-10,21,-6,-5,4,5,.,
O=C(Cc1ccc2c(c1)OCCO2)c1c(O)cc(O)cc1O,26,6,-7,3,22,-19,.,
COC(=O)c1cc(=O)n(Cc2ccc3c(c2)OCO3)c(=Nc2ccccc2)s1,36,1,-3,0,59,7,.,

# Screening results: PubChem, several laboratories
